Results taken from article PMC4336329 (PLoS ONE, 2015).
Hit rate of the full screen: of about 310,000 compounds, about 2,200 (0.71%) showed an effect of 50% or more. Effects have a minus sign here. The full list was thinned out, with strong results kept by preference.

Each compound was assayed against human ether-à-go-go-related gene (hERG) potassium channel (human, UniProt Q12809) (assay: primary screen, population patch clamp on CHO cells stably expressing hERG; higher = less effect of the substance).
human ether-à-go-go-related gene (hERG) potassium channel, sequence (Q12809 whole entry, looked up): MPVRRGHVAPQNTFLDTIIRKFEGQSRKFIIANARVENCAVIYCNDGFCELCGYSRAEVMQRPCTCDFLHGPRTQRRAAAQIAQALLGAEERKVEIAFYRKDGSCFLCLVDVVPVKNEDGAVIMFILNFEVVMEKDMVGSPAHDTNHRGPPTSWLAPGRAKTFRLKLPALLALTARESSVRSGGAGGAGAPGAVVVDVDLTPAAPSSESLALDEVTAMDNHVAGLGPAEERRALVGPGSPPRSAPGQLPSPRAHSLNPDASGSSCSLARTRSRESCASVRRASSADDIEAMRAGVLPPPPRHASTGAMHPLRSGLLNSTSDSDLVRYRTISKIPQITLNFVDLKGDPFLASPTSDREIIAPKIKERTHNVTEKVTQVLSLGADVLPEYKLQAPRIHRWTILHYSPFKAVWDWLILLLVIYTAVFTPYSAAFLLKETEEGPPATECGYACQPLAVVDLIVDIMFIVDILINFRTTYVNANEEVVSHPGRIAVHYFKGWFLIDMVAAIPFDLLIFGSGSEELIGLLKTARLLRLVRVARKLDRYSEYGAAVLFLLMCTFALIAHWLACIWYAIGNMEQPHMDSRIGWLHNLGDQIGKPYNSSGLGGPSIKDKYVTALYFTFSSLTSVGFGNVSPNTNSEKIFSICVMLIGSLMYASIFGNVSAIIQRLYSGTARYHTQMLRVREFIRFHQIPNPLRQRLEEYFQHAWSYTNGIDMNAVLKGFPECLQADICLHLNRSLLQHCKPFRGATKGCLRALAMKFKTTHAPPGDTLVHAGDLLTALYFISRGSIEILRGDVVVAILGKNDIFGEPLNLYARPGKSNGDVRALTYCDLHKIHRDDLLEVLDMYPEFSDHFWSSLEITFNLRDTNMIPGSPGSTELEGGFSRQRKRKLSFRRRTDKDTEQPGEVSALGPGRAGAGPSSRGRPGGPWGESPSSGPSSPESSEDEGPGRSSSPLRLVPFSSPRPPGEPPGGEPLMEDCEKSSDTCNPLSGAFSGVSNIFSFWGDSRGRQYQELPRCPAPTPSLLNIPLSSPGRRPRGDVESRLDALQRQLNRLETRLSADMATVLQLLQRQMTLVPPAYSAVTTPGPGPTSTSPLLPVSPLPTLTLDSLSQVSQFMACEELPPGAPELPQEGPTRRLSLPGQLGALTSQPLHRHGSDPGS
Protocol: Briefly, Chinese hamster ovary (CHO) cells stably expressing the hERG channel were dislodged from tissue culture flasks and dispensed into PPC plates. […] During the recording, background leak currents were estimated by a 100 ms step to -80 mV from an initial holding potential of -70 mV and subtracted from the subsequent current measurement. The campaign was conducted in two phases using slight differences in recording protocol. In the first phase, the initial voltage pulse used a 100 ms step to -30 mV from a holding potential of -70 mV, a 2 s conditioning step to +25 mV, and a 2 s test step to -30 mV. During the second phase of the screen, the potential during the conditioning step was raised to +45 mV. In both phases of the campaign, a secondary voltage pulse was applied using the same parameters as the second phase initial pulse. The initial and secondary pulses were applied in the absence of compound, and upon application of 1 μM and 10 μM test concentrations. Small molecule effects on hERG current density were quantified by […].

Compound | hERG current change (%, negative = inhibition) at 1uM
CCOC(=O)Nc1nc(C)c(C(=O)N(C)C)s1 | -1.49%
NS(=O)(=O)c1ccc(CCNC(=O)c2cc([N+](=O)[O-])ccc2N2CCOCC2)cc1 | -6.06%
COc1ccc(CN2CCN(Cc3c[nH]c4ccccc34)CC2)cc1.O=C(O)C(=O)O | -27.2%
CCCc1cc(C(=O)O)c2ccccc2n1 | -0.521%
O=C(CCc1ccccc1)Nc1ccnn1C1CCN(C/C=C/c2ccccc2)CC1 | -24.2%
COc1ccc(OC)c(NC(=O)C2CCN(c3cc(-c4ccccc4)nc4ncnn34)CC2)c1 | -2.67%
Cc1c(C(=O)Nc2cccc([N+](=O)[O-])c2)sc2ncn(CC(=O)N3CCOCC3)c(=O)c12 | 14.1%
Cc1ccc(S(=O)(=O)c2c(C)nn(-c3ccccc3)c2OC(=O)c2ccco2)cc1 | 5.81%
Cc1cc2nc(C3CCN(Cc4nnnn4Cc4ccccc4)CC3)[nH]c2cc1C | -50.7%
O=S(=O)(NCCN1CCCC1)c1ccc(Br)cc1 | 3.89%
COC(=O)c1c(NC(=O)CN2C(=O)C(=O)N(CC(C)C)C2=O)sc(C)c1C | 9.77%
O=C(CSc1nnc(-c2ccc(Br)cc2)n1CCc1ccccc1)NC1CCS(=O)(=O)C1 (stereo not drawn) | -60.7%
O=C(c1cc(F)ccc1F)N1CCC(N2CCC(C(=O)N3CCCC3)CC2)CC1 | 16.9%
CCOc1ccc(CN2CCN(C/C=C/c3ccc(OC)cc3)CC2CCO)cc1 (stereo not drawn) | -77.1%
O=[N+]([O-])c1ccc(S(=O)(=O)N2CCN(c3ccnc4cc(Cl)ccc34)CC2)cc1 | -77.8%
CCN(CC)CCOC(=O)c1ccc(N/C=C(/C#N)c2nc(-c3cccc(OC)c3)cs2)cc1 | 13.7%
Cc1ccccc1NC(=O)CSc1ccc2nnc(-c3ccccn3)n2n1 | 7.85%
Cc1csc(Sc2ccc(S(=O)(=O)N3CCCC3)cn2)n1 | -2.28%
Cn1nccc1C(=O)N1CCN(c2ncccn2)CC1 | 9.95%
Cc1ccc(C(=O)C(C)OC(=O)c2ccccc2[N+](=O)[O-])cc1 (stereo not drawn) | 8%
COc1ccc2[nH]c(C(=O)O)c(CCNC(=O)/C=C/c3ccc(O)c(OC)c3)c2c1 | 13.1%
Cc1ccc(OCC(=O)N2CCN(Cc3ccc([N+](=O)[O-])cc3)CC2)cc1.O=C(O)C(=O)O | -85%
CS(=O)(=O)N(CC(=O)N1CCc2ccccc2C1)c1ccc(Br)cc1 | 13.4%

Compound | hERG current change (%, negative = inhibition) at 1uM
COc1ccccc1C1/C(=C(/O)c2ccccc2)C(=O)C(=O)N1CC(C)C (stereo not drawn) | 10.7%
Oc1c(C=Nc2ccccc2)sc2ccccc12 | 12.4%
CCOc1ccc(CN2CCN(Cc3c[nH]c4ccccc34)CC2)cc1.O=C(O)C(=O)O | -85.8%
O=C(c1ccccc1)N1CCN(CCc2ccccn2)CC1 | 16.3%
CCCCCNCC(=O)Nc1cc(C(F)(F)F)ccc1OCCOC | -5.74%
Cc1ccc(S(=O)(=O)Nc2ccc3c(c2)nc(CN2CCCC2)n3C)cc1 | -9.18%
CC1(C)Cc2c(cnn2-c2ccc(F)cc2)C(NC(=O)c2cnccn2)C1 (stereo not drawn) | -6.77%
c1csc(-c2nc(N3CCOCC3)c3ccccc3n2)c1 | 5.11%
Cc1ccc(C(=O)NNC(=O)c2n[nH]c(=O)c3ccccc23)cc1C | 5.71%
CC(C)/C(=N/Nc1ccccc1[N+](=O)[O-])c1ccccc1 | 22.6%
CC(=O)Nc1ccc(C(=O)NC2CCCC2)cc1 | 6.35%
CCOC(=O)N1CCC(NCCNC(=O)c2cccs2)CC1 | 5.13%
CC(=O)Nc1cccc(C(=O)OCc2ccc([N+](=O)[O-])cc2)c1 | -13.5%
CC(C)C(C(=O)C=[N+]=[N-])N1C(=O)c2ccccc2C1=O (stereo not drawn) | 11.2%
C=CCN1C(=O)C(CC(=O)NCC)SC1=Nc1ccccc1CC (stereo not drawn) | 11.7%
CCN1CCN(c2ccc(S(=O)(=O)N3CCCCC3)cc2NC(=O)c2ccc([N+](=O)[O-])o2)CC1 | -73.3%
CCOC(=O)C1CCN(S(=O)(=O)c2ccc3[nH]c(=O)oc3c2)CC1 | 3.58%
Cc1ccc(NC(=O)CSCC(=O)Nc2ccc(S(=O)(=O)N3CCOCC3)cc2)cc1 | 11.4%
COc1ccc(OCC(O)Cn2c(=N)n(CCN3CCOCC3)c3ccccc32)cc1.Cl (stereo not drawn) | -10.5%
Cc1ccc2cc(CNCCc3ccccc3C)c(=O)[nH]c2c1 | -42.9%
CCc1ccc(CN2CCC(Oc3ccc(C(=O)N4CCCCC4)cc3)CC2)cc1 | -61.5%
CCOc1ccc(CCNC(=O)c2cc3sccc3n2CC)cc1OCC | 14.1%
